Data on four compounds can be found in PubChem BioAssay (NCI).

The panel holds about 83,000 compounds, 20% with a hit somewhere; the sample as a whole holds those more often.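 96-well plates, one dose, 48 hours. Percent growth reported; active if below 10.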 Values without a mark were called inactive. The source made the active and inactive calls.

What all share (assay): NCI-60 one-dose screen, 48 h (100 = growth as untreated, 0 = no growth, -100 = all killed)
Test [1] relates to SR leukemia. To be noted: 10 µM unless noted.
The subject of test [2] is RPMI-8226 leukemia. To be noted: 10 µM unless noted.
In test [3] the test system is OVCAR-5 ovarian. To be noted: 10 µM unless noted.
The subject of test [4] is OVCAR-4 ovarian. To be noted: 10 µM unless noted.
In test [5] the test system is SK-OV-3 ovarian. To be noted: 10 µM unless noted.
Test [6] deals with IGROV1 ovarian. As to conditions: 10 µM unless noted.
Test [7] relates to OVCAR-3 ovarian. To be noted: 10 µM unless noted.
Test [8] concerns NCI/ADR-RES ovarian. As to conditions: 10 µM unless noted.
Test [9] relates to T-47D breast. To be noted: 10 µM unless noted.
For test [10], the system named is BT-549 breast. As to conditions: 10 µM unless noted.
For test [11], the system named is MDA-MB-435 melanoma. To be noted: 10 µM unless noted.
Test [12] has as its system SW-620 colon. As to conditions: 10 µM unless noted.
In test [13] the test system is MCF7 breast. As to conditions: 10 µM.
Test [14] concerns HCT-116 colon. As to conditions: 10 µM unless noted.
Test [15] relates to HCC-2998 colon. As to conditions: 10 µM unless noted.
The test system of test [16] is KM12 colon. As to conditions: 10 µM unless noted.
Test [17] deals with OVCAR-8 ovarian. As to conditions: 10 µM unless noted.
Test [18] deals with HS 578T breast. As to conditions: 10 µM unless noted.

As to `CCCCCCCCCCCCCCNCc1ccccc1`, the growth in test [1] is 11.8%; in test [2], 34.5%; in test [3] it was 105%; in [4], 80.3%; in test [5] it was 97.8%; in test [6], 97.7%. For the same compound, the growth in test [7] was 91.4%; in test [8], 79.6%; in test [9], 72.9%; in [10], 96.6%; in test [11], 72.2%; in [12] it was 42.5%. Besides, the growth was 51.2% in [13], 86.8% in test [14], 16.1% in [15] and 62.5% in [16].
Consider `CN(C)c1ccc(C(=C2C=CC(=[N+](C)C)C=C2)c2ccc(N(C)C)cc2)cc1` (tested in a mixture with another compound), for which the growth in test [2] is -52.6% (active); in [17], -23.2% (active); in [3], -66.9% (active); in test [4], -40.1% (active); in test [5], -81.1% (active); in [6] it was -63.8% (active). Moreover, the growth was -93.5% (active) in test [7]; -1.97% (active) in test [18]; -4.74% (active) in test [8]; -92.4% (active) in test [9]; -57.7% (active) in test [11]; -72.3% (active) in test [12]. Besides, the growth is -92.3% (active) in [13], -76% (active) in test [14] and -95.3% (active) in [16].
Take `COC(=O)[C@@]12OC[C@]34[C@H]([C@@H](O)[C@@H]1O)[C@@]1(C)[C@H](O)C(=O)C=C(C)[C@@H]1C[C@H]3OC(=O)C(OC(C)=O)[C@@H]24` (some centres not stated): the growth in [1] was -43% (active); in test [2], -69.8% (active); in [3] it was -11.5% (active); in test [4], 3.68% (active); in test [5] it was -9.46% (active); in test [6], -58% (active). Moreover, the growth in [7] is -48.4% (active); in [8], 16%; in test [9], -20.5% (active); in [10] it was -53.1% (active); in test [11], -81.2% (active); in test [12] it was -38.2% (active). In addition, the growth is -19.2% (active) in test [13], -54.1% (active) in test [14] and -57.8% (active) in test [16].
Regarding `O=C1C2=C(Nc3cc([N+](=O)[O-])ccc3N2)OC1c1c2ccccc2cc2ccccc12` (configuration not stated), the growth in [1] was 23.5%; in test [2], 15%; in test [3], 75.8%; in test [4], 50%; in [5], 104%; in test [6], 52.3%. The growth in [7] is 69.4%; in [18] it was 73.6%; in test [9], 47.4%; in test [10], 23.3%; in test [11], 73%; in test [12], 21.8%. In addition, the growth in test [13] is 22.3%; in test [14], 15.5%; in [15], 72.6%; in [16], 16.7%.
